These results are taken from PubChem BioAssay.

The target in one assay is Albumin (Bos taurus) (UniProt P02769). Nature of the assay: compounds binding labelled BSA control protein – biochemical, small-molecule microarray, Alexa647 label, 635/667 nm fluorescence, artefact control for SMM control protein annotation, profiling panel (AID 1118).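 Further: score merges 667 nm emission intensity and signal-to-noise per printed compound spot.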 To be noted: BSA-A647 binding, fluorescence 635 nm, higher = more signal.
Sequence of Albumin (Bos taurus) (P02769 whole entry, looked up): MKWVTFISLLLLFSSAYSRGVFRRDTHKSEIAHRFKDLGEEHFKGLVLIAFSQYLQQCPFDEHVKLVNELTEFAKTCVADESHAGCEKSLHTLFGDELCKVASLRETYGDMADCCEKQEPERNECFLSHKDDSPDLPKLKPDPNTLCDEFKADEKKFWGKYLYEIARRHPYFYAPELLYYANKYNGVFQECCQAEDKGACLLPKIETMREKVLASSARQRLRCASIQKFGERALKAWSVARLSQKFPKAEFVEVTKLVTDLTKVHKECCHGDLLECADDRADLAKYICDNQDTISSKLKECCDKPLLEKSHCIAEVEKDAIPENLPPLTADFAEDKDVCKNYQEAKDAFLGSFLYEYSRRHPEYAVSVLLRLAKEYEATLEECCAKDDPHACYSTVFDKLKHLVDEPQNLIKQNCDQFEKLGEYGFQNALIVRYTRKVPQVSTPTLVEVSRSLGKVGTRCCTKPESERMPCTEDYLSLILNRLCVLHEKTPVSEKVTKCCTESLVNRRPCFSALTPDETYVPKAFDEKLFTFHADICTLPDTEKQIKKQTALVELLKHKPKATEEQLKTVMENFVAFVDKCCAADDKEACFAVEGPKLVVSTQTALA
Assay [1] in a line: probe aXIP binding to arrayed compounds – biochemical, NeuroSMM set, 635/667 nm fluorescence, primary screen (AID 1119).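 Further: probe is the protein aXip251-270 applied at 1 µg/mL to compound-printed slides; binding of probe to printed compounds measured as 667 nm fluorescence plus signal to noise.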 To be noted: small-molecule microarray, higher = more signal, called active from +8 up or from −8 down.
A short description of assay [2]: probe aNOTCH3 binding on compound microarray – biochemical, small-molecule microarray, 635/667 nm fluorescence, primary screen (AID 1120).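 Further: probe is a biotin-tagged antibody raised against NOTCH3 rather than NOTCH3 protein; score merges spot fluorescence near 667 nm with spot signal to noise.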 The conditions noted are these: higher = more signal.
Assay [3] can be described thus: probe aNOTCH2 binding on compound microarray – biochemical, small-molecule microarray, 635/667 nm fluorescence, primary screen (AID 1121).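 Further: score merges feature fluorescence read at 667 nm with its signal to noise.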 The conditions noted are these: higher = more signal.
For assay [4], the target named is Carbonic anhydrase 2 (Homo sapiens) (UniProt P00918). Briefly: compounds binding carbonic anhydrase 2 – biochemical, small-molecule microarray, Alexa647-labelled CAII, profiling panel (AID 1122). To be noted: CAII-A647 binding fluorescence, higher = more signal.
Assay [5] is described as follows: COS7 lysate on small-molecule microarray, probe aHis, 635 nm (AID 1123).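 Further: z-score combines 667nm fluorescence intensity with signal-to-noise per printed compound spot.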 The conditions noted are these: COS7 cell lysate, fluorescence, higher = more signal.
Assay [6] is described as follows: probe aLAP1 signal on lysate-treated microarray – cell lysate, small-molecule microarray, COS7 lysate, primary screen (AID 1124).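 Further: lysate comes from COS7 cells expressing LAP1 and is applied at 0.3 µg/mL; score merges spot fluorescence near 667 nm with signal-to-noise over triplicate slides.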 The conditions noted are these: probe aLAP1, fluorescence, higher = more signal.
In a further assay the test system is Sam68 (KHDRBS1). Nature of the assay: compounds binding KHDRBS1 protein – biochemical, small-molecule microarray, 635 nm fluorescence, primary screen (AID 1125).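 Further: score merges 667 nm channel intensity with signal to noise over triplicate slides.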 The conditions noted are these: higher = more signal.
Assay [7] deals with Chordin-like protein 2 (CHRDL2). Nature of the assay: compounds binding chordin-like 2 – biochemical, small-molecule microarray, 635 nm fluorescence, primary screen (AID 1126).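 Further: printed compound slides probed with Chrdl2 protein at 4 µg/mL for 1 h at 4 C; score merges 667 nm emission intensity with signal to noise over three replicate slides.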 To be noted: fluorescence 635 nm, higher = more signal.
Assay [8] deals with Concanavalin-A (Canavalia ensiformis) (UniProt P02866). Briefly: compounds binding concanavalin A lectin – biochemical, small-molecule microarray, Alexa647 label, 635 nm, artefact control for SMM control protein annotation, primary screen (AID 1127).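 Further: z combines 667 nm emission intensity with signal-to-noise across three replicate slides.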 The conditions noted are these: ConA-A647 binding fluorescence, higher = more signal.
Sequence of Concanavalin-A (Canavalia ensiformis) (P02866 whole entry, looked up): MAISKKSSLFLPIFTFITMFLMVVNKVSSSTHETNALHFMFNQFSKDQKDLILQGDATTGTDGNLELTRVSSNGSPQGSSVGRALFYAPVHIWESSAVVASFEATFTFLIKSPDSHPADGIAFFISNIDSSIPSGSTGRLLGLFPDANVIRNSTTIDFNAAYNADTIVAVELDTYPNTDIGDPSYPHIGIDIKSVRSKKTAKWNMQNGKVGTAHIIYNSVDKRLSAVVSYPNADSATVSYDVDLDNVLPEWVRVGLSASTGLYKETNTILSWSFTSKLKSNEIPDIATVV
Assay [9] in a line: compounds binding Alexa647 anti-His antibody – biochemical, small-molecule microarray, 635 nm fluorescence, artefact control for SMM control protein annotation, primary screen (AID 1128).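 Further: score merges feature fluorescence with signal-to-noise for each printed compound spot.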 To be noted: higher = more signal.
For assay [10], the system named is Human papillomavirus type 1a E7 protein (residues 1-88). Briefly: HPV1a E7 small-molecule binders, primary screen, biochemical, small-molecule microarray, residues 1-88, 635 nm (AID 1129). To be noted: small-molecule microarray binding, fluorescence 635 nm; higher = more signal.
Assay [11] addresses Focal adhesion kinase 1 (Homo sapiens) (UniProt Q05397). Nature of the assay: PTK2 protein binding on printed compound slides – biochemical, small-molecule microarray, 635/667 nm fluorescence, BSA, DTT, primary screen (AID 1130).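 Further: composite of spot emission at 667 nm and signal to noise over triplicate slides.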 To be noted: 635 nm fluorescence, higher = more signal.
Assay [12] deals with Fibrinogen (Alexa647-labelled). Briefly: Alexa647-fibrinogen binding to printed small molecules – biochemical, small-molecule microarray, 635/667 nm fluorescence, artefact control for SMM control-protein annotation, profiling panel (AID 1131).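 Further: z-score merges 667 nm fluorescence with per-spot signal-to-noise over triplicate slides.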 To be noted: fibrinogen-A647 binding fluorescence, higher = more signal.
The target of assay [13] is Follistatin (Homo sapiens) (UniProt P19883). Nature of the assay: FST protein binding to printed compounds – biochemical, small-molecule microarray, 635/667 nm fluorescence, primary screen (AID 1132). To be noted: 635 nm fluorescence, higher = more signal.
Sequence of Follistatin (Homo sapiens) (P19883 whole entry, looked up): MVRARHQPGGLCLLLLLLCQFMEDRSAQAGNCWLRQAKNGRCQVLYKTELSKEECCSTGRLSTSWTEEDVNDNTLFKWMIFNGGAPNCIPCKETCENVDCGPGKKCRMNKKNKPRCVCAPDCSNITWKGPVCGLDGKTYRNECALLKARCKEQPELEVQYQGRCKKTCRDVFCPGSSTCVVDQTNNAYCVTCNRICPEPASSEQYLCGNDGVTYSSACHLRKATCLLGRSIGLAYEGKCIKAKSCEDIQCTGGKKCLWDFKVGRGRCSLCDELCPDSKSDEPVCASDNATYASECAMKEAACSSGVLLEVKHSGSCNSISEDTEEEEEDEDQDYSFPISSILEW
For assay [14], the target named is Fibroblast growth factor 2 (Homo sapiens) (UniProt P09038). Nature of the assay: basic fibroblast growth factor binding to printed compounds – biochemical, small-molecule microarray, 635/667 nm fluorescence, primary screen (AID 1133). The conditions noted are these: FGF2, fluorescence 635/667, higher = more signal.
Sequence of Fibroblast growth factor 2 (Homo sapiens) (P09038 whole entry, looked up): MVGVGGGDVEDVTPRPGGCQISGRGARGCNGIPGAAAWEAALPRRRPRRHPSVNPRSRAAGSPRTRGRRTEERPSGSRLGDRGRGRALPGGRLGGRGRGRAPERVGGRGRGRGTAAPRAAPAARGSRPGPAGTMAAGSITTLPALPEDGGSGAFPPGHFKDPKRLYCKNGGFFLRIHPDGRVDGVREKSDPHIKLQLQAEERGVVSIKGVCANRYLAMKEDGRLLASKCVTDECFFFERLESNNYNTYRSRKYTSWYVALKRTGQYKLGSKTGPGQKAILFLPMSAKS
A short description of assay [15]: JC-1 mitochondrial potential readout, lung cancer cells – cell-based, A549, JC-1 fluorescence, basal, 24 h, 100 nL, profiling panel (AID 1138).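 Further: A549 lung adenocarcinoma cells under basal conditions with no added stimulus; test concentration not given here.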 The conditions noted are these: higher = more signal.
The subject of another assay is Lefty1. Nature of the assay: Lefty1 protein binding to printed compounds – biochemical, small-molecule microarray, 635/667 nm fluorescence, primary screen (AID 1139). The conditions noted are these: fluorescence 635/667, higher = more signal.
The subject of assay [16] is wheat germ agglutinin (Triticum aestivum), Alexa647-labelled. Briefly: Alexa647-WGA lectin binding to printed small molecules – biochemical, small-molecule microarray, 635/667 nm fluorescence, artefact control for SMM control-protein annotation, profiling panel (AID 1140).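 Further: score merges 667 nm feature emission with signal to noise over triplicate slides.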 To be noted: WGA-A647 binding, 635 nm fluorescence, higher = more signal.
Assay [17] concerns the target Luciferin 4-monooxygenase (Photinus pyralis) (UniProt P08659). Briefly: inhibition of purified Photinus pyralis luciferase – biochemical, luminescence, purified enzyme, 2006 set, primary screen (AID 1141).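 Further: cell-free assay with purified firefly luciferase at 100 ng per well in PBS; test concentration not given here.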 To be noted: purified firefly luciferase, SteadyGlo luminescence, 30 min; higher = more signal, called active from +8 up or from −8 down.

Calls of active or inactive are those of the source.

Sequence of Luciferin 4-monooxygenase (Photinus pyralis) (P08659 whole entry, looked up): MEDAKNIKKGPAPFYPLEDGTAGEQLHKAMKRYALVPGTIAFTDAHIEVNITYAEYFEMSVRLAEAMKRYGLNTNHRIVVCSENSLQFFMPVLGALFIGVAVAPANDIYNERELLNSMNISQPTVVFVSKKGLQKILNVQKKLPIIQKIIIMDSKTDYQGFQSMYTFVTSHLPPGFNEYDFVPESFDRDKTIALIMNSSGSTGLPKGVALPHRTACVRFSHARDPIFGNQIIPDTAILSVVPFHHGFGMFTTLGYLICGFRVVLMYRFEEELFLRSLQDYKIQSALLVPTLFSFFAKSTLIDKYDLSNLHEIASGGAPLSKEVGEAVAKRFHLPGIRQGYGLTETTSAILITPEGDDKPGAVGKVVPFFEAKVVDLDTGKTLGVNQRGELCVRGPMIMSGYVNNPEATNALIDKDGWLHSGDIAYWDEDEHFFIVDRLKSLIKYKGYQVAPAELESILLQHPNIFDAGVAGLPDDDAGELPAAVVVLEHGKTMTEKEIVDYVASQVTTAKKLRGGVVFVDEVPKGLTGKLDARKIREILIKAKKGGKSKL
Sequence of Focal adhesion kinase 1 (Homo sapiens) (Q05397 whole entry, looked up): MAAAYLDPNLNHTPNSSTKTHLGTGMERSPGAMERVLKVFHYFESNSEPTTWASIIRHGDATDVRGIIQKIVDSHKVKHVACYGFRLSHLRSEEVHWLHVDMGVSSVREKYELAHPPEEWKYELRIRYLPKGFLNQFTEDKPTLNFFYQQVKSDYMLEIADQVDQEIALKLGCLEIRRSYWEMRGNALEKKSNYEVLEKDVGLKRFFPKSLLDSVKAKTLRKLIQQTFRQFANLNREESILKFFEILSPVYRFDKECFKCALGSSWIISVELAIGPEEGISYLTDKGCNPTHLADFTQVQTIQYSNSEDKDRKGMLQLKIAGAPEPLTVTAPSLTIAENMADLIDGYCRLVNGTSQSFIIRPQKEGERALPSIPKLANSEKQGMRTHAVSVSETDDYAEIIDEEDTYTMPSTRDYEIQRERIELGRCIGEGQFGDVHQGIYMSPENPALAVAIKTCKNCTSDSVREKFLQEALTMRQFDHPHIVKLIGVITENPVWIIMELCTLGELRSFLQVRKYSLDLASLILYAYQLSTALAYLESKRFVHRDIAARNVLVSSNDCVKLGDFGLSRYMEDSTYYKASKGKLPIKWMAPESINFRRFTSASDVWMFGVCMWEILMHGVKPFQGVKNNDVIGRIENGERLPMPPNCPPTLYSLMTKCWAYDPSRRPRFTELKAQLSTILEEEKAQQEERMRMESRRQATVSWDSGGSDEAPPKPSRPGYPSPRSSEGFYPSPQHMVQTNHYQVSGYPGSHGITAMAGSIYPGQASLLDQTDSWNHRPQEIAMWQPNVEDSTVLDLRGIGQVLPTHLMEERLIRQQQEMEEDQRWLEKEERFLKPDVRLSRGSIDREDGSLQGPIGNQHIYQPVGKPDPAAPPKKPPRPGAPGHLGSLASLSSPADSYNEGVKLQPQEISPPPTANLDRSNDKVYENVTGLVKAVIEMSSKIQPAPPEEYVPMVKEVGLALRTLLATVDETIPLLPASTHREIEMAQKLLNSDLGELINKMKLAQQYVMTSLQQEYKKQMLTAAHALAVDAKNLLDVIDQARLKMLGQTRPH

With `COCCOC(=O)N1C(=O)[C@@]2(c3cc(C#CCNC(N)=O)ccc31)[C@H](c1ccccc1OCCO)N1[C@H](c3ccccc3)[C@H](c3ccccc3)OC(=O)[C@H]1[C@@H]2C(=O)NC[C@H](O)c1ccccc1`, the composite z-score with Albumin (Bos taurus) is 0.679; in assay [2], 0.163; in assay [3], -0.113; in assay [4], 0.681; in assay [5], 2.12; in assay [6], 0.717. Besides, the composite z-score in the assay with Sam68 (KHDRBS1) was found to be 1.28; in assay [7], 0.0781; in assay [8], 1.08; in assay [9], 1.06; in assay [10] it was 1.2; in [11], 0.499. Further, the composite z-score in assay [12] is 0.943; in assay [13], 1.28; in assay [14], 0.472; in the assay on Lefty1, 0.688; in assay [16] it was 0.832. Also, the composite Z-score in assay [1] is 0.25 (inactive). Besides, the z-score in assay [15] is -1.31; in [17], 0.311 (inactive).
For the molecule `C/C(=N\O)C(=O)NCCCCCNC(=O)OCc1ccccc1`, the composite z-score with Albumin (Bos taurus) was 0.487; in assay [2], 0.0066; in [3], -0.0942; in [4], 0.355; in [5] it was 0.332; in [6], 0.199. In addition, the composite z-score in the assay with Sam68 (KHDRBS1) is 0.639; in [7] it was 0.367; in [8], 0.818; in [9], 0.443; in assay [10], 0.783; in assay [11], 0.317. The composite z-score stood at 0.825 in assay [12]; 0.7 in assay [13]; 0.545 in assay [14]; 0.93 in the assay with Lefty1; 0.3 in [16]. Also, in [1], the composite Z-score is 0.179 (inactive). Also, the z-score in assay [15] is 2.02; in assay [17], -1.72 (inactive).
Consider `C#C[C@H](O[Si](C#Cc1ccccc1)(C(C)C)C(C)C)c1ccccc1`, for which the composite z-score with Albumin (Bos taurus) is 0.0778; in assay [2], -0.293; in assay [3], -0.0743; in assay [4], 0.564; in assay [5], 0.0271; in [6] it was 0.252. In addition, the composite z-score with Sam68 (KHDRBS1) was 0.0094; in assay [7], -0.429; in assay [8], -0.683; in assay [9], 0.126; in assay [10], -0.581; in assay [11], -0.515. Moreover, the composite z-score in assay [12] is -0.664; in [13] it was -0.89; in assay [14] it was -0.487; in the assay with Lefty1, -0.126; in assay [16] it was -0.242. For the same molecule, the composite Z-score in [1] is 0.422 (inactive). Further, the z-score in [15] is -1.47; in assay [17], 0.645 (inactive).
As to `O=C(CS)NCCCCCCNC(=O)[C@@H]1C[C@@H]2C(=O)N[C@@H](Cc3ccccc3)C(=O)N2[C@@H]1c1ccc(O)cc1`, the composite z-score with Albumin (Bos taurus) is -0.318; in assay [2], -0.128; in [3], -0.168; in assay [4], 0.636; in assay [5], 2.87; in assay [6], 1.47. The composite z-score with Sam68 (KHDRBS1) amounted to 1.28; in assay [7], 0.976; in assay [8] it was 0.938; in assay [9], 2.75; in assay [10], 1.24; in assay [11], 0.874. Also, the composite z-score in assay [12] is 0.255; in [13] it was 1.38; in assay [14], 1.73; in the assay on Lefty1, 1.48; in [16], 0.072. In addition, the composite Z-score in assay [1] is 1.1 (inactive). In addition, the z-score in assay [15] was -1.39; in assay [17], -0.663 (inactive).
For `COCCCNC(=O)[C@@]1(c2ccc([N+](=O)[O-])cc2)CC(=O)N(C2CCCCC2)[C@@H]1c1ccc(CO)cc1`, the composite z-score is 0.502 with Albumin (Bos taurus); -0.391 in assay [2]; -0.272 in assay [3]; 0.672 in assay [4]; 2.28 in [5]; 1.63 in assay [6]. For the same molecule, the composite z-score with Sam68 (KHDRBS1) is 0.0163; in [7], -0.264; in assay [8], -0.194; in [9], 1.13; in assay [10] it was 0.542; in assay [11], 0.643. Besides, the composite z-score in assay [12] is -0.523; in assay [13], -0.0809; in assay [14], 0.269; in the assay with Lefty1, -1.4; in [16], -0.273. In addition, the composite Z-score in [1] is -0.0867 (inactive). Also, the figures for the z-score in assay [15] and in [17] were 0.612 and -0.501 (inactive), respectively.
Turning to `C=CCOC(=O)[C@@H]1[C@H]2C(=O)O[C@H](c3ccccc3)[C@H](c3ccccc3)N2[C@H](c2ccc(OCCOC(=O)[C@H]3C[C@H]4C(=O)N5CCC[C@H]5C(=O)N4[C@H]3c3ccc(O)cc3)cc2)[C@@]12C(=O)Nc1ccccc12`, the composite z-score in the assay with Albumin (Bos taurus) was -0.876; in assay [2], -0.125; in assay [3] it was -0.185; in assay [4] it was 0.252; in assay [5], 1.12; in [6], 0.333. The composite z-score in the assay on Sam68 (KHDRBS1) worked out at 1.27; in assay [7], 0.95; in [8] it was 1.19; in assay [9] it was 0.912; in [10] it was 1.2; in [11], 0.782. Besides, the composite z-score in assay [12] is 0.81; in assay [13] it was 1.37; in [14], 1.58; with Lefty1, 0.872; in assay [16], 0.93. Further, the composite Z-score in assay [1] is 0.223 (inactive). Besides, the z-score in assay [15] was -1.47; in [17], -0.803 (inactive).
